Assay [1] relates to Zika virus NS2B-NS3 protease. In words: Primary screen GU AMC qHTS for Zika virus inhibitors (AID 1347154). Also: nearly all actives have a fitted effect of over 70% in size. Also: potency is read from the fitted curve at half-maximal effect. Summed up:
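Unlinked Zika NS2B hydrophilic domain/NS3 protease domain noncovalent complex (25 nM final) in 10 mM Tris-HCl pH 8.0, 0.01% Tween 20, with AMC peptide substrate. Fluorescence (ex 340, em 450 nm) change over 15 min, room temperature; percent inhibition fitted to 4-parameter Hill equation.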
(In general: qHTS replaces the single test concentration by a dilution series.)

Assay [2] is described as follows: qHTS to identify inhibitors of the type 1 interferon - major histocompatibility complex class I in skeletal muscle: primary screen against the NCATS Pharmaceutical Collection (AID 1347407).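 Also: luminescence of HiBiT knocked into endogenous HLA-B as interferon-induced MHC class I level.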 Summed up: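 Immortalized human myoblasts (C25cl48) with HiBiT knocked into endogenous HLA-B*08:01 were stimulated with 4.0 ng/ml IFN-beta and treated with compounds ([…] top 46 uM) for 24 hrs at 37 C. HiBiT lytic luminescence read.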

In assay [3] the test system is Zika virus NS2B-NS3 protease (linked construct). In words: Primary screen NINDS Rhodamine qHTS for Zika virus inhibitors (AID 1347160). Also: nearly all actives have a fitted effect of over 55% in size. Summed up: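 In 10 mM Tris-HCl pH 8.0 containing 0.01% Tween 20, linked NS2B-NS3 protease (25 nM final) is exposed to test compounds for 15 min. Cleavage of 1.5 microM Rhodamine110 substrate is tracked by fluorescence over 15 min.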

Potency data for 34 compounds are collected here from PubChem BioAssay (NCATS).

Where “and” joins values, the source holds several entries; their conditions need not be identical. Equal values may be shown once. Results filed as inconclusive are left out. Where a call stands in place of a potency, no number is given. Calls of active or inactive are those of the source. Calls follow the shape of the dose curve; as a rule, active = well fitted curve in the direction sought with a large enough effect; inconclusive = small, poorly fitted or top-dose-only effect, or another doubt; inactive = no such curve, though single readings can be large; an effect the other way counts as inactive or inconclusive.

Take `Clc1ccc(C(Cn2ccnc2)OCc2ccc(Sc3ccccc3)cc2)c(Cl)c1` (stereo unspecified): the Potency result in assay [1] and in assay [2] was “inactive” each time.

On to `CN(C)C(=O)COC(=O)Cc1ccc(OC(=O)c2ccc(N=C(N)N)cc2)cc1`, for which the Potency entry in assay [1] and in assay [2] was “inactive” throughout.

As for `CCCc1cc(=O)[nH]c(=S)[nH]1`, the Potency entry in assay [1] and in assay [2] was “inactive” in each case.

As to `COc1cc(OC)c(C(=O)CCCN2CCCC2)c(OC)c1`, the Potency entry in assay [1] and in assay [2] was “inactive” in each case.

Regarding `COc1cc2nc(N3CCN(C(=O)C4CCCO4)CC3)nc(N)c2cc1OC` (stereo unspecified), in assay [1], the Potency was 31.6 µM (active) and 24.1 µM (active). Further, the Potency result in assay [2] was “inactive”.

With `NS(=O)(=O)c1cc(C(=O)O)c(NCc2ccco2)cc1Cl`, the Potency result in assay [1] and in assay [2] was “inactive” each time.

As to `CN1CCC(=C2c3ccccc3CCc3sccc32)CC1`, the Potency entry in assay [1] and in assay [2] was “inactive” each time.

For `Cc1cc(=O)c2c(O)c3c(O)cc(=O)c4c3c3c(cc(O)c1c23)C(C)(C)C=4O`, the Potency entry in assay [1] and in assay [2] was “inactive” each time.

Regarding `Cc1cccc(CN2CCN(C(c3ccccc3)c3ccc(Cl)cc3)CC2)c1` (stereo unspecified), the Potency result in assay [1] and in assay [2] was “inactive” in each case.

With `Cc1ncc([N+](=O)[O-])n1CC(C)O` (stereo unspecified), the Potency entry in assay [1] and in assay [2] was “inactive” throughout.

In the case of `CCCCCCCCOc1ccccc1C(=O)Nc1ccc(C(=O)OCC[N+](C)(CC)CC)cc1`, the Potency entry in assay [1] and in assay [2] was “inactive” in each case.

As to `Oc1ccc(OCc2ccccc2)cc1`, the Potency entry in assay [1] and in assay [2] was “inactive” throughout.

For `Cn1c(NCCN(CCO)CCCc2ccc([N+](=O)[O-])cc2)cc(=O)n(C)c1=O`, the Potency entry in assay [1] and in assay [2] was “inactive” each time.

Consider `COCCCN1CCC(NC(=O)c2cc(Cl)c(N)c3c2OCC3)CC1`, for which the Potency entry in assay [1] and in assay [2] was “inactive” throughout.

Regarding `CCOC(=O)c1c(C)n(C)c2ccc(O)cc12`, the Potency result in assay [1] and in assay [2] was “inactive” in each case.

On to `N=C(N=C(N)N)N1CCOCC1`, for which the Potency entry in assay [1] and in assay [2] was “inactive” each time.

For the compound `CCN(CC)CCOc1ccc(Cc2ccccc2)cc1`, the Potency entry in assay [1] and in assay [2] was “inactive” throughout.

With `COC(=O)N[C@H](C(=O)N[C@@H](Cc1ccccc1)[C@@H](O)CN(Cc1ccc(-c2ccccn2)cc1)NC(=O)[C@@H](NC(=O)OC)C(C)(C)C)C(C)(C)C`, the Potency entry in assay [1] and in assay [2] was “inactive” in each case.

With `Cc1ccc(C(=O)c2cc(O)c(O)c([N+](=O)[O-])c2)cc1`, in assay [2], the Potency entry is “inactive”.

Take `CCCOc1ccc2nc(NC(=O)OC)[nH]c2c1`: the Potency entry in assay [1] and in assay [2] was “inactive” each time.

Turning to `CN(C)[C@@H](CCOc1cccc2ccccc12)c1ccccc1`, the Potency result in assay [1] and in assay [2] was “inactive” in each case.

On to `CCCCc1ccc2nc(NC(=O)OC)[nH]c2c1`, for which the Potency entry in assay [1] and in assay [2] was “inactive” throughout.

For `Nc1cc(C(Cl)=C(Cl)Cl)c(S(N)(=O)=O)cc1S(N)(=O)=O`, the Potency result in assay [1] and in assay [2] was “inactive” throughout.

As to `Nc1cccc2c1CN(C1CCC(=O)NC1=O)C2=O` (stereo unspecified), the Potency entry in assay [1] and in assay [2] was “inactive” each time.

On to `CC(C)Oc1ccc2c(=O)c(-c3ccccc3)coc2c1`, for which the Potency result in assay [1] and in assay [2] was “inactive” throughout.

Turning to `CC(C)[C@H](N)C(=O)OCCOCn1cnc2c(=O)[nH]c(N)nc21`, the Potency entry in assay [1] and in assay [2] was “inactive” throughout.

Regarding `Cc1cc2cc3c(C)cc(=O)oc3c(C)c2o1`, the Potency entry in assay [1] and in assay [2] was “inactive” throughout.

Consider `O=C(O)c1cc(=O)c2c(OCC(O)COc3cccc4oc(C(=O)O)cc(=O)c34)cccc2o1`, for which the Potency result in assay [1] and in assay [2] was “inactive” each time.

As for `Clc1ccc(C(Cn2ccnc2)OCc2c(Cl)cccc2Cl)c(Cl)c1` (stereo unspecified), the Potency result in assay [3] and in assay [2] was “inactive” in each case.

For `Cc1ccc(C)c(OCCCC(C)(C)C(=O)O)c1`, the Potency result in assay [1] and in assay [2] was “inactive” throughout.

Consider `O=C1CCc2ccc(OCCCCN3CCN(c4cccc(Cl)c4Cl)CC3)cc2N1`, for which the Potency result in assay [2] was “inactive”.

As for `CCCCN(CCCC)CCC(O)c1cc2c(Cl)cc(Cl)cc2c2cc(C(F)(F)F)ccc12` (stereo unspecified), the Potency entry in assay [1] and in assay [2] was “inactive” in each case.

On to `O=C(NCCO[N+](=O)[O-])c1cccnc1`, for which the Potency entry in assay [1] and in assay [2] was “inactive” each time.

As to `COC1=C(OC)C(=O)C(CCCCCCCCCCO)=C(C)C1=O`, the Potency entry in assay [1] and in assay [2] was “inactive” throughout.
